UHRF1 MBD2 ctr = UHRF1 methylated DNA binding inhibitors, primary screen, counter-screen for MBD2 inhibitor project, biochemical, TR-FRET, human UHRF1, single concentration. UHRF1 binding to methylated oligo. hit rate 0.75% among 370,000. inhibition, % at 4.4 µM. E3 ubiquitin-protein ligase UHRF1 (Homo sapiens), Q96T88; in the data active = inhibition above about 21%;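 also: UHRF1 SRA domain binding a hemimethylated CpG hairpin DNA probe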
Target sequence (Q96T88 whole entry, looked up, the tested form may be a part): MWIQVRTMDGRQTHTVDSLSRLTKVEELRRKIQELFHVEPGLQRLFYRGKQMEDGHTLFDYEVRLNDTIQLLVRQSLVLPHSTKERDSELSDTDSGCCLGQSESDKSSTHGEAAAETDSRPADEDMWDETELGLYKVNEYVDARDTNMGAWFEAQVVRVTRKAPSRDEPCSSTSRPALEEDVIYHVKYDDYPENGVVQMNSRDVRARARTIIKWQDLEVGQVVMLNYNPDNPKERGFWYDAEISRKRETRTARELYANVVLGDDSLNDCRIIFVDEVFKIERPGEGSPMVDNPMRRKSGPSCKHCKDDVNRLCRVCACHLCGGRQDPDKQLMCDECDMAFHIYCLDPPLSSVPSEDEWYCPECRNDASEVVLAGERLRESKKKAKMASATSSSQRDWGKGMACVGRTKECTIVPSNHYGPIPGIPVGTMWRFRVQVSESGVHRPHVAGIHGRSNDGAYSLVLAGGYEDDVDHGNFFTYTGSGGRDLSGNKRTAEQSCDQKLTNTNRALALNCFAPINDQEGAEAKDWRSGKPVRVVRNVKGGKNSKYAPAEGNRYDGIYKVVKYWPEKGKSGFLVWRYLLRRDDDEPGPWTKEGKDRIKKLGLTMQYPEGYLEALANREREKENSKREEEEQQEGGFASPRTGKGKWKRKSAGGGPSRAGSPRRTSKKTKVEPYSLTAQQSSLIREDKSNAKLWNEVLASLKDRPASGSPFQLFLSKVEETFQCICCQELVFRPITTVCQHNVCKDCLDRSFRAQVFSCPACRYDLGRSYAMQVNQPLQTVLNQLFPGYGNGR
rCAG binder = binders of r(CAG) RNA repeats, primary screen, biochemical, fluorescence | inhibition, % at 3 µM | hit rate 1.3% among 370,000 | r(CAG) RNA repeat, TO-PRO-1 dye displacement fluorescence | AID 651821, 2012;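 active = inhibition above the plate cutoff, the mean of all test compounds on that plate plus 3 SD, cut at about 35% in these data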;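 also: higher means more dye released from RNA so lower well fluorescence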
DNMT1 inh = human DNMT1 methyltransferase inhibitors, primary screen, biochemical, molecular beacon, fluorescence, HinP1I cleavage, uHTS | inhibition (reported as % activation of signal), % at 10 µM | hit rate 0.83% among 360,000 | DNA (cytosine-5)-methyltransferase 1 (Homo sapiens), P26358; in the data active = inhibition above about 50%
LEDGF integ inh = blockers of LEDGF/p75-dependent integrase strand transfer – biochemical, TR-FRET, high throughput, primary screen; HIV-1 integrase (with human LEDGF/p75); TR-FRET IN-LEDGF/p75 DNA integration, Eu/Cy5; inhibition, % at 3.7 µM; hit rate 0.64% among 370,000;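 active = inhibition above the screen-wide mean plus 3 SD, cut at about 13% in these data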;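 also: signal is the Cy5 over europium emission ratio at 671 and 618 nm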
MBD2 inh = inhibitors of MBD2 binding to methylated DNA, primary screen, biochemical, TR-FRET, DNA-binding domain, human | Methyl-CpG-binding domain protein 2 (Homo sapiens), Q9UBB5 | MBD2 binding to methylated oligonucleotide | inhibition, % at 4.4 µM | hit rate 0.31% among 370,000 | AID 686964, 2013; in the data active = inhibition above about 13%
PG9 binder = binders of HIV-1 gp120 antibody PG9, primary screen, biochemical, TR-FRET | HIV-1 gp120 / PG9 antibody interaction | TR-FRET gp120-PG9 antibody binding | hit rate 0.43% among 360,000 | inhibition, % at 6.7 µM; in the data active = inhibition above about 8.5%
Numbers stand for hits; . = inactive; / = no result given; + = active, no number. In the library only some 3.5% were active in any assay of this set; here they are far more common.

SMILES | UHRF1 MBD2 ctr | rCAG binder | DNMT1 inh | LEDGF integ inh | MBD2 inh | PG9 binder
CC(/C=C/c1ccc(N(C)C)cc1)=N\N=C(/N)SC1CC(=O)N(c2ccc(C(=O)O)cc2)C1=O (stereo not given) | . | . | . | . | . | .
CCOC(=O)c1ccc(N2C(=O)c3n[nH]c(C)c3C2c2ccco2)cc1 (stereo not given) | . | . | . | . | . | .
CC(=O)c1ccc(NC(=O)CSc2nc3[nH]ncc3c(=O)[nH]2)cc1 | . | . | . | . | . | 41.0
CCOC(=O)c1ccc(NC(=O)c2cc3ccccc3o2)cc1 | 26 | . | . | . | . | .
O=C(/C=C/c1ccc(F)cc1)N1CCN(c2ccccn2)CC1 | . | . | . | . | . | .
Cc1cccc(-c2cccc3c4c([nH]c23)[C@@H]2C[C@H](N(C)C(=O)NC3CCCCC3)[C@H]([C@H](C)O)CN2CC4)c1 | . | . | / | . | . | /
O=C(COC(=O)c1cccc(Cl)c1)Nc1cccc(S(=O)(=O)NC2=NCCC2)c1 | . | . | . | . | . | .
O=C(CC(=O)c1ccccc1)Nc1ccc([N+](=O)[O-])cc1 | . | . | . | . | . | .
Cc1ccc(C)c(NC(=O)COC(=O)CNC(=O)C2CCCCC2)c1 | 52 | . | . | . | . | .
CSc1ccccc1C(=O)NCc1ccccc1C | 22.4 | . | . | . | . | .
NS(=O)(=O)c1ccc(CCn2c(=S)[nH]c3ccc(F)cc3c2=O)cc1 | . | . | . | . | . | 37
Cc1ccc2nc(-c3ccc(N4C(=NC(=O)CCC(=O)O)SC5CS(=O)(=O)CC54)cc3)sc2c1 (stereo not given) | / | / | 56 | / | / | /
CCOc1ccc(C(=O)OCC(=O)N2CCCC2)cc1OCC | . | . | . | . | . | .
CN(CCOC(=O)c1cccs1)C1CN(Cc2cn(Cc3ccccc3Cl)nn2)S(=O)(=O)C1 (stereo not given) | . | . | / | . | . | /
O=C(Cc1cccc(NC(=O)C2CCCN(C(=O)c3ccccc3)C2)c1)Nc1cccc(C(=O)N2CCCCC2)c1 (stereo not given) | . | . | . | . | . | .
S=C1Nc2ccccc2CS1 | . | . | . | . | . | .
NC(CSC(c1ccccc1)(c1ccccc1)c1ccccc1)C(=O)O (stereo not given) | . | . | 52 | . | . | .
COCCCNc1c2c3c(cccc3[nH]c1=O)C(=O)c1ccccc1-2 | . | . | + | . | . | .
O=C(CN1c2cccc3cccc(c23)S1(=O)=O)Nc1ccccc1 | 68.5 | . | . | . | . | .
O=C(O)CCC(=O)Nc1sc2c(c1C(=O)NC1CCCC1)CCCC2 | . | . | . | . | . | .
CC1CCC2(CC1)NC(=O)N(CC(=O)N1CCN(S(=O)(=O)c3ccc4c(c3)CCC4)CC1)C2=O (stereo not given) | . | . | . | . | . | .
Cc1cc(NC(=O)Nc2cc(C)nn2-c2ccccc2)n(-c2ccccc2)n1 | . | . | . | . | . | .
O=C(CSC(=S)N1CCCC1)N/N=C/c1c(O)[nH]c(=S)[nH]c1=O | . | . | . | . | . | .
Cc1ccc([C@H]2C(C(=O)O)=CC[C@@H](c3cccc(Cl)c3)N2S(=O)(=O)c2ccc(C)cc2)cc1 | . | . | . | . | . | .
Cc1ccc(NC(=O)CNC(=O)N2CC(=O)Nc3ccccc32)cc1F | . | . | . | . | . | .
SMILES | UHRF1 MBD2 ctr | rCAG binder | DNMT1 inh | LEDGF integ inh | MBD2 inh | PG9 binder
CC1CCCCC1n1c(-c2cccnc2)n[nH]c1=S (stereo not given) | 72 | . | . | . | . | .
Cc1ccc(CN(Cc2ccco2)C(=S)NCC(=O)O)cc1 | 22 | . | . | . | . | .
C[C@@H]1CN([C@@H](C)CO)S(=O)(=O)c2ccc(Br)cc2O[C@H]1CN(C)C(=O)Nc1ccc2c(c1)OCO2 | 56 | . | . | . | . | .
Cc1n[nH]c(C)c1CCNC(=O)C1CCC(=O)N(CCc2cccc(F)c2)C1 (stereo not given) | 21.6 | . | . | . | . | .
O=C(COc1ccc(Br)cc1)NNC(=O)c1cc(S(=O)(=O)N2CCOCC2)ccc1Cl | . | . | . | 35 | . | .
O=C(NCc1ccco1)c1cc2cc(Br)ccc2o1 | . | . | . | . | . | .
O=C(O)c1ccc(-c2ccc(/C=c3/sc4nc5ccccc5n4c3=O)o2)cc1Cl | 40 | . | 106 | . | . | .
CC(C)(C)c1ccc(S(=O)(=O)N2CCN(C(=O)C3CCC3)CC2)cc1 | . | . | . | . | . | .
COCCn1c(N)c(C#N)c2nc3ccccc3nc21 | . | . | . | . | . | .
CCN(CC)S(=O)(=O)c1cccc(NC(=O)COC(=O)C2COc3ccccc3O2)c1 (stereo not given) | 23.7 | . | . | . | . | .
COc1ccccc1C(=O)NCC(=O)OCCCOC(=O)CNC(=O)c1ccccc1OC | . | . | . | . | . | .
Cc1ccc(S(=O)(=O)NN2C(=O)/C(=C/c3cccc(F)c3)SC2=S)cc1 | . | 75.1 | . | . | . | .
CCCc1nc2ccc(Br)cn2c1Cc1ccccc1 | 23.0 | . | . | . | . | .
Cc1ccc(-c2nc(COC(=O)C3=NN(c4ccccc4)C(=O)CC3)cs2)cc1 | . | . | . | . | . | .
Cc1cccc(C(=O)Nc2c(-c3ccccc3)nc3ncccn23)c1 | . | . | / | . | . | /
Cc1ccccc1NC1=C/C(=N\S(=O)(=O)c2cccs2)c2ccccc2C1=O | . | . | 69 | 47 | . | .
CCCc1nnc(NC(=O)c2nc(S(=O)(=O)Cc3cccc(C)c3)ncc2Cl)s1 | . | 34.8 | . | . | . | .
N[C@@H](C(=O)N[C@@H]1C(=O)N2C(C(=O)O)=C(Cl)CS[C@H]12)c1ccccc1 | . | . | . | . | . | .
CC(C)(C)c1ccc(-c2noc(-c3ccc4c(c3)CCO4)n2)cc1 | 25 | . | . | . | . | .
COc1ccc(C(=O)COC(=O)c2ccc3c(c2)OCO3)c(OC)c1 | . | . | . | . | . | .
N=C1/C(=C\c2ccc(OC(=O)c3ccccc3)cc2)C(=O)N=C2SC(N3CCOCC3)=NN12 | . | 42 | . | . | . | .
COC(=O)CCc1sc(Nc2ccccc2)nc1-c1ccc(OC)cc1 | 37 | . | . | . | . | .
CCCCC1=CC2=C(c3ccco3)C(=O)C(C)(OC(=O)c3ccc(OC)cc3)C(=O)C2=CN1CC(C)C (stereo not given) | . | . | . | . | . | 37
O=C1c2cc(Br)ccc2N(Cc2ccc(Br)cc2)S(=O)(=O)C1c1cc(Cl)c(Cl)cc1[N+](=O)[O-] (stereo not given) | / | / | . | / | / | /

Screens: PubChem BioAssay, several laboratories
